From PubChem BioAssay AID1069 (NMMLSC, 2008)
Active and inactive are the calls of the source.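 How the source made its calls: active means high combined rank on largest and smallest cell-count-weighted shift across three tests, rank score above 45, floors 50 and 25 (some results past the limit were not filed as active); inactive means the rest.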

Assay: LNCaP granularity increase inducers, single-point recheck – cell-based, side scatter shift, flow cytometry, confirmation (AID 1069);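 further: LNCaP human prostate cancer cells in low-serum medium with charcoal-stripped FBS; percent of cells with raised granularity gated so DMSO controls show 10%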
Conditions: LNCaP differentiation, 4 d, stronger effect = higher value

| SMILES | side scatter shift (at 100 µM) | side scatter shift (side scatter shift, at 10 µM) [%] |
| --- | --- | --- |
| CCn1c(=O)cc(OCC(=O)N2CCN(Cc3ccc4c(c3)OCO4)CC2)c2ccccc21 | 0% (inactive) | 3.6 |
| CCOc1ccc(C2SCC(=O)Nc3c2c(=O)[nH]n3C2CCCCCC2)cc1 (stereo not given) | 22.2% (inactive) | 10.5 |
| Cc1ccc(Cn2c(C)c3cnn(CC(=O)N4CCC5(CC4)OCCO5)c(=O)c3c2C)cc1 | 9.1% (inactive) | 3.35 |
| Cc1nc2ccccc2c(=O)n1-c1ccc(F)cc1 | 8.9% (inactive) | 3.5 |
| Cc1cc(OCC(=O)O)c2c3c(c(=O)oc2c1)CCCC3 | 5.1% (inactive) | 5.9 |
| CCn1c(=O)cc(OCC(=O)N2CCC3(CC2)OCCO3)c2ccccc21 | 6.7% (inactive) | 1.7 |
| C[C@H]1CCC/C=C/C2C[C@H](O)CC2[C@H](O)/C=C/C(=O)O1 (stereo not given in full) | 8.7% (inactive) | 9.7 |
| O=C(COc1ccc2ccccc2c1)N1CCN(C2CCN(Cc3ccccc3)CC2)CC1 | 54.3% (inactive) | 5.8 |
| Cc1ccc2c(c1)[C@@H]1CN(C)CC[C@@H]1N2C(=O)Nc1cccc(C(F)(F)F)c1 | 23.1% (inactive) | 10.6 |
| Clc1ccc(COC(Cn2ccnc2)c2ccc(Cl)cc2Cl)cc1 (stereo not given) | 18.2% (inactive) | 2.85 |
